We go through 24 molecules from PubChem BioAssay (EPA / NIEHS).

The term AC50 denotes the concentration giving half of the maximal activity seen.

Inconclusive results are not listed. Active and inactive are the calls of the source. How the source made its calls: active means hit-call score of the fitted dose curve at least 0.9, where 1 is the maximum; inconclusive means response in the unintended direction; inactive means score below 0.9.

For assay [1], the target named is human Peripheral-type Benzodiazepine Receptor (PBR), TSPO (gene 706) (UniProt P30536). The assay can be described thus: NVS_MP_hPBR: NovaScreen (NVS) Membrane Protein Assay for human Peripheral-type Benzodiazepine Receptor (PBR) (AID 2283331).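 Further: hits reduce radioligand binding relative to DMSO baseline.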 The method, boiled down: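 Cell-free binding to human colonic membrane preparations measured by filter-based scintillation counting after 1 h. Compounds first run at 25 uM in duplicate, then concentration series for actives; signal loss against DMSO baseline.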

The target of assay [2] is chimpanzee Androgen Receptor (AR), AR (gene 747460) (UniProt O97775). The assay can be described thus: NVS_NR_cAR: NovaScreen (NVS) Nuclear Receptor Binding Assay for chimpanzee Androgen Receptor (AR) (AID 2283346).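 Further: radioligand displacement from AR measured by scintillation counting in a cell-free assay; a loss of bound radioligand signal versus DMSO counts as binding.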 The method, boiled down:
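Cell-free competition binding with insect-cell (Sf9/Sf21) extracted chimpanzee AR; scintillation signal from lysate at 72 h. Screened in duplicate at 25 uM, then concentration-response for actives; fitting relative to DMSO.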

For assay [3], the target named is Estrogen receptor (Homo sapiens) (UniProt P03372). The assay can be described thus: OT_ER_ERaERa_1440: Odyssey Thera (OT) 24-hour HEK293T Protein-Complementation Assay for Estrogen Receptor-alpha/-alpha Homodimer (AID 2283349).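 Further: hits raise fluorescence above DMSO for agonists and antagonists alike.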 The method, boiled down:
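HEK293T, stable ERα LBD (aa 310-547) homodimer PCA; 24 h compound exposure; mean fluorescence intensity (nuclear for agonists, nuclear plus cytoplasmic for antagonists) vs vehicle; positive fitting direction, DMSO baseline.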

The target is the same in assay [4]. The assay can be described thus: OT_ER_ERaERa_0480: Odyssey Thera (OT) 8-hour HEK293T Protein-Complementation Assay for Estrogen Receptor-alpha/-alpha Homodimer (AID 2283351).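 Further: rise in fluorescence from reassembled reporter fragments on ERα LBD homodimer in nucleus or whole cell.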 The method, boiled down:
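HEK293T cells stably expressing a PCA pair of ER alpha LBD (residues 310-547) were dosed for 8 hours. The gain in fluorescence intensity, nuclear for agonists and whole-cell for antagonists, was measured by laser scanning cytometry against DMSO vehicle.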

Assay [5] addresses Androgen Receptor/SRC-1 Co-activator, AR (gene 367) (UniProt P10275). The assay can be described thus: OT_AR_ARSRC1_0960: Odyssey Thera (OT) 16-hour HEK293T Protein-Complementation Assay for Androgen Receptor/SRC-1 Co-activator (AID 2283353).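 Further: actives raise the signal above DMSO so potency reflects increased AR and SRC-1 complex.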 In a few lines:
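Endpoint is gain-of-signal N/C fluorescence ratio in the 488 nm channel versus DMSO, from at least 400 cells per image, measured 16 h post-dosing. Cells: HEK293T stably carrying split-Venus AR/SRC-1 complementation constructs.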

The target in assay [6] is bovine Estrogen Receptor (ER), ESR1 (gene 407238) (UniProt P49884). The assay can be described thus: NVS_NR_bER: NovaScreen (NVS) Nuclear Receptor Binding Assay for bovine Estrogen Receptor (ER) (AID 2283345).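 Further: actives lower the bound radioligand count which means they displace the ER ligand.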 The method, boiled down:
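Scintillation counting of displaced radioligand gave the readout; bovine uterine membrane extract supplied the receptor. Measured 18 h post-dose, normalized to DMSO baseline. Single 25 uM duplicate screen preceded concentration-response follow-up.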

Assay [7] in a line: NVS_IC_rCaBTZCHL: NovaScreen (NVS) Ion Channel Assay for Calcium Channel, Type L, Benzothiazepine Site (CaBTZCHL) (AID 2283337). The method, boiled down:
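Rat cortical membrane preparation incubated 1.5 h with compound and benzothiazepine-site radioligand; loss of filter-bound counts versus DMSO marks displacement. Initial duplicate testing at 25 uM, actives followed up in concentration series.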

Assay [8] concerns the target Estrogen receptor (Homo sapiens) + Estrogen receptor beta (Homo sapiens) (UniProt P03372+Q92731). The assay can be described thus: OT_ER_ERaERb_0480: Odyssey Thera (OT) 8-hour HEK293T Protein-Complementation Assay for Estrogen Receptor-alpha/-beta Heterodimer (AID 2283352). The method, boiled down: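 Fluorescence intensity readout from a protein-fragment complementation reporter in HEK293T; ER-alpha/ER-beta LBD heterodimer. Dosing 8 h. Gain-of-signal fit relative to DMSO negative control; laser scanning cytometry of whole-well cell population.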

Chain of Estrogen receptor (Homo sapiens) (P03372 whole entry, looked up, the tested form may be a part): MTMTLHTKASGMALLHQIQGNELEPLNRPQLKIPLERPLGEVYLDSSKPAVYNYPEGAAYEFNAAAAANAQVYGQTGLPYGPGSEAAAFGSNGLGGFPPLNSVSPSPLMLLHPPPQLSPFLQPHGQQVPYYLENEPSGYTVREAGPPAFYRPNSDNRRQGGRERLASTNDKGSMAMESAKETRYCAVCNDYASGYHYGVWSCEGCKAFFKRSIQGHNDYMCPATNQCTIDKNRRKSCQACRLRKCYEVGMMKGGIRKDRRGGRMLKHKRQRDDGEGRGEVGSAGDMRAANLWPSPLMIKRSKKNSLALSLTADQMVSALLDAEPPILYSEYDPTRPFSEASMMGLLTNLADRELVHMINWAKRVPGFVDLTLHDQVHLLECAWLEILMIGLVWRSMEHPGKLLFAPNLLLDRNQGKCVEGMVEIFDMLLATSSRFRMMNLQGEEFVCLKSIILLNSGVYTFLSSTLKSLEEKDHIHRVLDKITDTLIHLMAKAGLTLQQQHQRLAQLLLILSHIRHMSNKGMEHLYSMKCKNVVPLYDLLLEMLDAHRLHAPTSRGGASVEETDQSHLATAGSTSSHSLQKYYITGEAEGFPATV
Chain of human Peripheral-type Benzodiazepine Receptor (PBR), TSPO (gene 706) (P30536 whole entry, looked up): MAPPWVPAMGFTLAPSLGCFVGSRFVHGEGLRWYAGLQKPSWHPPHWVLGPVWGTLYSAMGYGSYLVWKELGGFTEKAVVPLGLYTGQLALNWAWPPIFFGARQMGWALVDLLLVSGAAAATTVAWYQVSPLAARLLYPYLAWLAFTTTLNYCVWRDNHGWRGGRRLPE
Chain of chimpanzee Androgen Receptor (AR), AR (gene 747460) (O97775 whole entry, looked up): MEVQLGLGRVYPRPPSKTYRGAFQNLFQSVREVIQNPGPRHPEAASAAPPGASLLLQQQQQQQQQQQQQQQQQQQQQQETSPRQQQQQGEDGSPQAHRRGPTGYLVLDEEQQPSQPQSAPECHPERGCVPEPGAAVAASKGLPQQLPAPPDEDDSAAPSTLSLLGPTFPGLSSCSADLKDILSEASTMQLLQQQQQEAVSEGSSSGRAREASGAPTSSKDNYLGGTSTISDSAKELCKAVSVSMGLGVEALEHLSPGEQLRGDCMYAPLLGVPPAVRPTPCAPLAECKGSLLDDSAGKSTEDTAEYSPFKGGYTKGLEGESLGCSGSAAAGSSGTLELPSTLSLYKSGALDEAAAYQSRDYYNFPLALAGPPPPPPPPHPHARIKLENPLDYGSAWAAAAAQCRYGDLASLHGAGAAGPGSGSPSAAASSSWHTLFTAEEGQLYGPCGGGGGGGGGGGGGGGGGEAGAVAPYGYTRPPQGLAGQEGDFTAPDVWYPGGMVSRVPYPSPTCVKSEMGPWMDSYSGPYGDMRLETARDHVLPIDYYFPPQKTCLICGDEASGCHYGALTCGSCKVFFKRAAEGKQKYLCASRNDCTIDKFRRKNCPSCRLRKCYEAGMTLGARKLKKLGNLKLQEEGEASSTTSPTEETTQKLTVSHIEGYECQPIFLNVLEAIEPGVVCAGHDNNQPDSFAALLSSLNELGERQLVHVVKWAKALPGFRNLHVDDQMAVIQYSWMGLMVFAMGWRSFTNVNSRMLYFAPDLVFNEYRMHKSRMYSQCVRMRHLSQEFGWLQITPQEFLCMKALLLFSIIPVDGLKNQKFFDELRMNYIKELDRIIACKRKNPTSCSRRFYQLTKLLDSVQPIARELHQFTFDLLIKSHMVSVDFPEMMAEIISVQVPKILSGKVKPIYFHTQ
Chain of Androgen Receptor/SRC-1 Co-activator, AR (gene 367) (P10275 whole entry, looked up): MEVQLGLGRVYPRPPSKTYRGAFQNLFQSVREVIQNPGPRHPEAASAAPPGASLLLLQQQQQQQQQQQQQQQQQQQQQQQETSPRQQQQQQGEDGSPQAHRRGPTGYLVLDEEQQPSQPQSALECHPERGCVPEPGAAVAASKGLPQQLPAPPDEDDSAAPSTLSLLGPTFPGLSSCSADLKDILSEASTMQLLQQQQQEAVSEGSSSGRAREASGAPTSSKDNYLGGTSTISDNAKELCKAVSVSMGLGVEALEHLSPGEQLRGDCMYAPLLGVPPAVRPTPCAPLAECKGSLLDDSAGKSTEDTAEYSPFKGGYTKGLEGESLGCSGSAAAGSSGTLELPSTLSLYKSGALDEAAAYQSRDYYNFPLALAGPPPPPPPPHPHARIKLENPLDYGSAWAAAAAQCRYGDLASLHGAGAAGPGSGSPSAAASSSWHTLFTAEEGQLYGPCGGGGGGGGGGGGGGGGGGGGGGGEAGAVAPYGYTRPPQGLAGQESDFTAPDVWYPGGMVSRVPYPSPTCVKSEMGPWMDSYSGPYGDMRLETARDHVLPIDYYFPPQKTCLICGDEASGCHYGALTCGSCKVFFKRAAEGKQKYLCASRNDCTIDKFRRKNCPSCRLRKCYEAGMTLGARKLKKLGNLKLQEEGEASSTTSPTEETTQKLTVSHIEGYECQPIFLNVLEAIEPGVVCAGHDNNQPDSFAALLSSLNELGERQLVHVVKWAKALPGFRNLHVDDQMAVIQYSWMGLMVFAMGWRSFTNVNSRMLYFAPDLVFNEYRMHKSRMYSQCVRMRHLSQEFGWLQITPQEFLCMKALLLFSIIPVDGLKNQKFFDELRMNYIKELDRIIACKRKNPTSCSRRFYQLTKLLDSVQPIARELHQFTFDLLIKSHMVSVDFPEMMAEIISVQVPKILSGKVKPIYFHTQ
Chain of Estrogen receptor (Homo sapiens) + Estrogen receptor beta (Homo sapiens) (P03372 whole entry, looked up, the tested form may be a part): as the sequence (P03372 whole entry, looked up, the tested form may be a part) above
Chain of Estrogen receptor (Homo sapiens) + Estrogen receptor beta (Homo sapiens) (Q92731 whole entry, looked up, the tested form may be a part): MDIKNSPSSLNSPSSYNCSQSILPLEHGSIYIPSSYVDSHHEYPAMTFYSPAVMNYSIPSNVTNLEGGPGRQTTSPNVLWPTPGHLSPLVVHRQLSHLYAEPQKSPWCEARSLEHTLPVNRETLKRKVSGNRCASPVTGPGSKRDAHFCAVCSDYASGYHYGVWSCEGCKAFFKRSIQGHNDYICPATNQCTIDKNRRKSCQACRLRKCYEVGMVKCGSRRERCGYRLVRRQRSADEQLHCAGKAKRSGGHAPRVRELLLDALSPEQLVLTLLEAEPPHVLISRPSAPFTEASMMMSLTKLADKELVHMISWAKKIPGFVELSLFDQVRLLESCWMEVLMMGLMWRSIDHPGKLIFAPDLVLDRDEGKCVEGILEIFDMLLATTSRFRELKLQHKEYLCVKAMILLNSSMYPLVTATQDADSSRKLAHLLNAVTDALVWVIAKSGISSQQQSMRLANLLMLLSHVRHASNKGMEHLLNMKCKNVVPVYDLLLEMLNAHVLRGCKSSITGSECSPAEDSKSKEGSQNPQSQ
Chain of bovine Estrogen Receptor (ER), ESR1 (gene 407238) (P49884 whole entry, looked up): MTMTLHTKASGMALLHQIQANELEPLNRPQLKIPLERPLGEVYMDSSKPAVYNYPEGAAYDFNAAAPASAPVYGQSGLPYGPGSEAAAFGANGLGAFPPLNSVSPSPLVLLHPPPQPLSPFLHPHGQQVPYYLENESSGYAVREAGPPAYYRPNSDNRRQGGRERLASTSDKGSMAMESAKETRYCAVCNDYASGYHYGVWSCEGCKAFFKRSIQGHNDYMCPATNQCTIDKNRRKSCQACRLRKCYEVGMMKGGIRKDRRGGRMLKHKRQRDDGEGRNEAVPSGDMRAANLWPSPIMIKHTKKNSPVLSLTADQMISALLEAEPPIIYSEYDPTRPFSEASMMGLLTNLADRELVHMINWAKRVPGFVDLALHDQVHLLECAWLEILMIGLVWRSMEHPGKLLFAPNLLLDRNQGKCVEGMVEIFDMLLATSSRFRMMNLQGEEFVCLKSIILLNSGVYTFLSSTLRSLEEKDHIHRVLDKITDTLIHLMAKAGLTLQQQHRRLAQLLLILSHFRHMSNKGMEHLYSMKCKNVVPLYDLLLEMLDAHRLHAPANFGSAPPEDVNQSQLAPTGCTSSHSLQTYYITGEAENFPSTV

In the case of `COc1ccc(N=Nc2cc(C)c(N=Nc3ccc(S(=O)(=O)O)cc3)cc2OC)cc1`, the AC50 in assay [1] was 2.05 µM (active); in assay [2] it was 25 µM (active).

Turning to `OCC(O)c1ccccc1` (stereo not drawn), the call in assay [3] and in assay [4] was inactive.

On to `C=C(C)[C@H]1CC=C(C)C(=O)C1`, for which the AC50 in assay [1] was 25 µM (active). Also, the molecule was called inactive in assay [2].

On to `CCc1ccc(O)cc1`, for which the call in assay [5] was inactive.

In the case of `Nc1ccc(N)c2c1C(=O)c1ccccc1C2=O`, the result in assay [2] was inactive. Further, in assay [5], the half-maximal activity concentration (AC50) is 35.3 µM (active).

Take `C=C1CC[C@H](O)C/C1=C/C=C1\CCC[C@]2(C)[C@@H]([C@H](C)/C=C/[C@H](C)C(C)C)CC[C@@H]12`: the half-maximal activity concentration (AC50) in assay [2] was 28.4 µM (active).

As to `Cc1[nH]c(=O)c(C#N)cc1-c1ccncc1`, in assay [6], the result was inactive.

For the molecule `CC1CCC(C(C)C)C(O)C1` (stereo not drawn), the call in assay [5] was inactive.

For the molecule `Cc1cc(=O)oc2cc(N(C)C)ccc12`, the AC50 was 6.09 µM (active) in assay [1] and 6.8 µM (active) in assay [2].

In the case of `Nc1ccc2cc(S(=O)(=O)O)cc(O)c2c1N=Nc1ccccc1C(F)(F)F`, the concentration at half-maximal activity (AC50) in assay [1] is 1.16 µM (active).

Take `CCOC(=O)c1ccc(N)cc1`: in assay [2], the call was inactive.

Consider `OCc1cccc(Oc2ccccc2)c1`, for which the concentration at half-maximal activity (AC50) in assay [2] was 25 µM (active). Moreover, the outcome in assay [5] was inactive.

As to `CCCCC1CCC(O)CC1` (stereo not drawn), the outcome in assay [5] was inactive.

`BrCc1cccc(Oc2ccccc2)c1`: the concentration at half-maximal activity (AC50) in assay [2] is 25 µM (active). Further, the outcome in assay [5] was inactive.

As to `Nc1ccccc1[N+](=O)[O-]`, the molecule was called inactive in assay [2].

For the molecule `CCCCCCCCCCCCCC(=O)OCC(O)CO` (stereo not drawn), in assay [5], the molecule was called inactive.

With `CCCCOC(=O)CCCCCCCC(=O)OCCCC`, the outcome in assay [7] was inactive.

As to `CC(C)NCC(O)COc1ccc(CC(N)=O)cc1` (stereo not drawn), the molecule was classed as inactive in assay [3] and in assay [4].

For the molecule `Cc1ccc(S(=O)(=O)Oc2ccc(N=Nc3ccc(-c4ccc(N=Nc5c(O)ccc6cc(S(=O)(=O)O)cc(S(=O)(=O)O)c56)c(C)c4)cc3C)cc2)cc1`, the AC50 was 0.0489 µM (active) in assay [1] and 5.44 µM (active) in assay [2]. The call in assay [5] was inactive.

On to `CCc1cc(C(C)(C)C)c(O)c(C(C)(C)C)c1`, for which the result in assay [2] was inactive.

On to `CCOc1ccc(N=Nc2ccc(C=Cc3ccc(N=Nc4ccc(OCC)cc4)cc3S(=O)(=O)O)c(S(=O)(=O)O)c2)cc1`, for which the results for the concentration at half-maximal activity (AC50) in assay [1] and in assay [2] were 0.00187 µM (active) and 17.7 µM (active), respectively.

As to `O=C(Nc1ccc2c(O)c(N=Nc3ccc(N=Nc4ccc(S(=O)(=O)O)cc4)cc3)c(S(=O)(=O)O)cc2c1)c1ccccc1`, in assay [2], the AC50 was 40.6 µM (active). Moreover, the result in assay [3], in assay [4] and in assay [8] was inactive.

In the case of `CCCCC(CC)COC(=O)c1ccc(O)cc1` (stereo not drawn), the AC50 in assay [1] was 2.71 µM (active).

Take `CC(=O)O[C@@H]1CC2CCC1(C)C2(C)C` (stereo partly drawn): the molecule was classed as inactive in assay [5].
